Records with an inconclusive call do not appear. Activity calls are given as the source filed them. Unless noted, the call rests on the fitted dose curve.
Assays:
[1] = Nuclear factor erythroid 2-related factor 2/antioxidant responsive element (Nrf2/ARE) small molecule agonists: qHTS cell viability counter screen in human keratinocytes (AID 1919968; active means well fitted curve in the direction sought with a large enough effect in the repeat runs; an effect the other way counts as inactive or inconclusive; further: nearly all actives have a fitted effect of over 55% in size; further: potency means the concentration at half of the fitted maximal effect)
Procedure, shortened: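 HaCaT ARE reporter line, 1,500 cells/well; 5 h settle, 37 C/5% CO2; cpd in DMSO pinned; 23 h exposure; CellTiter-Fluor, 1 h; fluorescence.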

[2] = Nuclear factor erythroid 2-related factor 2/antioxidant responsive element (Nrf2/ARE) small molecule agonists: luciferase reporter gene qHTS assay in human keratinocytes (AID 1919969); further: nearly all actives have a fitted effect of over 35% in size; further: potency means the concentration at half of the fitted maximal effect
[3] = molecular target: Gonadotropin-releasing hormone receptor (Homo sapiens) (UniProt P30968); test: Human gonadotropin-releasing hormone receptor (GnRHR) small molecule agonists, calcium flux assay in GnRHR-HEK293 cells (AID 1920063); further: nearly all actives have a fitted effect of over 35% in size
Chain of Gonadotropin-releasing hormone receptor (Homo sapiens) (P30968 whole entry, looked up): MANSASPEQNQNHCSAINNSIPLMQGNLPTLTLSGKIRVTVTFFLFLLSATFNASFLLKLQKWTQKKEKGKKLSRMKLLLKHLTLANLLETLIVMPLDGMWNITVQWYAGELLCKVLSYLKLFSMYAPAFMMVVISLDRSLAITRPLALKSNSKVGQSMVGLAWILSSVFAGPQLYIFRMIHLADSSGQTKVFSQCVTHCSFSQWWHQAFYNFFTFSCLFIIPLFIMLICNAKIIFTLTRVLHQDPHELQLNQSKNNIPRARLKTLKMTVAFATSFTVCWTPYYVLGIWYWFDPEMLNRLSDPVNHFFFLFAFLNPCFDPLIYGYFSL
Procedure, shortened: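 GnRHR-HEK293, 1500 cells/well, 18 h 37 C/5% CO2; Ca dye 1 h 37 C; cpd pinned (DMSO), agonist mode; kinetic FL 480/540, 3 min, 1 s reads; 15 conc, n=3.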

[4] = molecular target: KiSS-1 receptor (Homo sapiens) (UniProt Q969F8); test: Human kisspeptin (KISS1R) small molecule agonists, calcium flux assay in KISS1R-HEK293 cells (AID 1920064; active means well fitted curve in the direction sought with a large enough effect in the repeat runs; an effect the other way counts as inactive or inconclusive)
Chain of KiSS-1 receptor (Homo sapiens) (Q969F8 whole entry, looked up): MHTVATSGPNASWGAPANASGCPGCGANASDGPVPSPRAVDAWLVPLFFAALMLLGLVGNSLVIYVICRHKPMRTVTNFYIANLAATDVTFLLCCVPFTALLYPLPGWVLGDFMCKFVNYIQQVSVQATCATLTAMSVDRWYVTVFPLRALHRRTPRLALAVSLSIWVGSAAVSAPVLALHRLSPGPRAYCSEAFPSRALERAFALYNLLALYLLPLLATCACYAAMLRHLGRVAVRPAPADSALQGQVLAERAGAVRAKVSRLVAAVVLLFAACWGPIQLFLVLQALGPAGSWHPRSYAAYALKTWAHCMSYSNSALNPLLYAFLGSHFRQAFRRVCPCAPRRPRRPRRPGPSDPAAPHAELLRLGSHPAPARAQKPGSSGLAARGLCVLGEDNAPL
Procedure, shortened: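 Stable human KISS1R HEK293 line; 18 h plating, 37 C/5% CO2; calcium dye 1 h 37 C; compound pin transfer; kinetic fluorescence Ex/Em 480/540, 3 min.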

[5] = G protein-coupled receptor (GPCR) small molecule agonists, calcium flux assay: HEK293 wild type cell line counter screen (AID 1920065)
Procedure, shortened: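 Kinetic fluorescence at Ex/Em 480/540, recorded every second over 3 min, served as the read-out after compound addition. Each compound was tested at 15 concentrations in triplicate on cells pre-loaded with calcium dye for 1 h.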

[6] = p53 small molecule agonists, cell-based qHTS assay with human liver microsomes (AID 1963577);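 further: p53 response element beta-lactamase reporter cells with liver microsomes plus NADPH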
Procedure, shortened: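 p53RE-bla cells; 5 h settle, 37 C/5% CO2; cpd + HLM 0.5 mg/mL + NADPH 0.5 mg/mL (final); 16 h 37 C; LiveBLAzer 2 h RT dark; fluorescence readout.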

[7] = p53 small molecule agonists, cell-based qHTS assay with rat liver microsomes: qHTS cell viability counter screen (AID 1963580); further: nearly all actives have a fitted effect of over 45% in size
Procedure, shortened: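 HCT-116 p53RE-bla, 4,000 cells/well, 5 h pre-incubation; cpd + rat liver microsomes 0.5 mg/mL + NADPH 0.5 mg/mL (final); 16 h, 37 C; CellTiter-Glo, 30 min RT; luminescence.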

[8] = p53 small molecule agonists, cell-based qHTS assay: qHTS cell viability counter screen (AID 1963581); further: nearly all actives have a fitted effect of over 45% in size; further: potency means the concentration at half of the fitted maximal effect
Procedure, shortened: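 HCT-116 p53RE-bla cells, 4,000/well, plated 5 h before compound pin transfer; 16 h at 37 C; bla substrate 2 h RT; then CellTiter-Glo, 30 min RT, luminescence.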

[9] = p53 small molecule agonists, cell-based qHTS assay (AID 1963582; active means well fitted activation curve with a large enough effect in the signal ratio in the repeat runs, not every such curve was filed as active; the % refers to the signal ratio; further: potency means the concentration at half of the fitted maximal effect)
Procedure, shortened: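 Reporter line: p53RE-bla. Pre-incubation 5 h, 37 C, 5% CO2; compound (DMSO, pin tool) 16 h, 37 C; B/G FRET substrate 2 h RT; fluorescence intensity read.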

[10] = molecular target: 5-hydroxytryptamine receptor 2A (Homo sapiens) (UniProt P28223); test: 5-hydroxytryptamine receptor 2A (HTR2A) small molecule antagonists, cell-based qHTS assay (AID 1963586); further: nearly all actives have a fitted effect of over 45% in size; further: potency means the concentration at half of the fitted maximal effect
Chain of 5-hydroxytryptamine receptor 2A (Homo sapiens) (P28223 whole entry, looked up): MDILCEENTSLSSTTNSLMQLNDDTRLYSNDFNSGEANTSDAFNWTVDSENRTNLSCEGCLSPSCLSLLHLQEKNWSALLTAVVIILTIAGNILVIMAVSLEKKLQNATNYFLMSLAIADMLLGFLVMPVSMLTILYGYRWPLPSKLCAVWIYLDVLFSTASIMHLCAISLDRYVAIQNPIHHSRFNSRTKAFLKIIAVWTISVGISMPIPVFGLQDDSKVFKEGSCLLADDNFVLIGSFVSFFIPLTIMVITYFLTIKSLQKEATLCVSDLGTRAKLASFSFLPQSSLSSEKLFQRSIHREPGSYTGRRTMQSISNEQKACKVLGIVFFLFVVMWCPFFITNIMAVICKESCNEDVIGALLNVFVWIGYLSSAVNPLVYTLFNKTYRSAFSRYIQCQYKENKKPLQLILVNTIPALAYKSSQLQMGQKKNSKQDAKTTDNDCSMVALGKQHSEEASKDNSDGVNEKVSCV
Procedure, shortened: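 Antagonist-mode intracellular calcium assay: DOI (4 nM) added after 5 min compound pre-incubation at room temperature to dye-loaded HTR2A-CHO cells. Fluorescence followed for 3 min, sampled every second.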

[11] = molecular target: 5-hydroxytryptamine receptor 2A (Homo sapiens) (UniProt P28223); test: 5-hydroxytryptamine receptor 2A (HTR2A) small molecule agonists, cell-based qHTS assay (AID 1963587); further: nearly all actives have a fitted effect of over 30% in size; further: potency means the concentration at half of the fitted maximal effect
Procedure, shortened: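 Kinetic calcium-flux fluorescence (2 min, 1 sec intervals) after compound addition in agonist mode. HTR2A-CHO cells were cultured 18 h, then dye-loaded 1 h at 37 C.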

[12] = molecular target: Muscarinic acetylcholine receptor M1 (Homo sapiens) (UniProt P11229); test: Cholinergic receptor muscarinic 1 (CHRM1) small molecule antagonists, cell-based qHTS assay (AID 1963588); further: nearly all actives have a fitted effect of over 40% in size
Chain of Muscarinic acetylcholine receptor M1 (Homo sapiens) (P11229 whole entry, looked up): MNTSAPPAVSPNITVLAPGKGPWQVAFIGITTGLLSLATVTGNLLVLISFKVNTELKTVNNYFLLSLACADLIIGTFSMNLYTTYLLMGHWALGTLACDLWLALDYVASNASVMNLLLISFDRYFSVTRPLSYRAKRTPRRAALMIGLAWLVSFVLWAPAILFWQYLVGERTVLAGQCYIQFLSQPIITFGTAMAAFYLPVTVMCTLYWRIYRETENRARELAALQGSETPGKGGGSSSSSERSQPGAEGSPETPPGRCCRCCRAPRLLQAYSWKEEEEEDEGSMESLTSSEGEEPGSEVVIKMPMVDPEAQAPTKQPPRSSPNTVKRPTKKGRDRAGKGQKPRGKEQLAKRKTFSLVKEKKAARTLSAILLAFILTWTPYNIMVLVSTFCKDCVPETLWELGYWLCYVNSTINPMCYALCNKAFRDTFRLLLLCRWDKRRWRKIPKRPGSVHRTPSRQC
Procedure, shortened: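 CHRM1-CHO calcium-flux assay, antagonist mode. Cells were seeded 18 h, dye-loaded 1 h at 37 C and given compound for 5 min at RT, then acetylcholine was added at 50nM. FDSS fluorescence was read 3 min; 15 concentrations, three runs.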

[13] = molecular target: Muscarinic acetylcholine receptor M1 (Homo sapiens) (UniProt P11229); test: Cholinergic receptor muscarinic 1 (CHRM1) small molecule agonists, cell-based qHTS assay (AID 1963589); further: nearly all actives have a fitted effect of over 35% in size
Procedure, shortened: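 Human M1 in stable CHO line; 18 h plating, 1 h dye load 37 C; cpd added (agonist mode); Ca2+ fluorescence kinetic read, 1 s intervals; 15 conc, 3 runs.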

[14] = cAMP Responsive Elements (CRE) small molecule agonists, cell-based qHTS assay (AID 1963590); further: potency means the concentration at half of the fitted maximal effect
Procedure, shortened: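 HEK 293T CRE-bla, 2,000 cells/well, 18 h preincubation 37 C/5% CO2; cpds (DMSO) pinned, 3 h; LiveBLAzer B/G FRET substrate, 2 h RT.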

[15] = molecular target: Beta-2 adrenergic receptor (Homo sapiens) (UniProt P07550); test: Adrenergic beta2 receptor (ADRB2) small molecule antagonists, cell-based qHTS assay (AID 1963592); further: nearly all actives have a fitted effect of over 50% in size; further: potency means the concentration at half of the fitted maximal effect
Chain of Beta-2 adrenergic receptor (Homo sapiens) (P07550 whole entry, looked up): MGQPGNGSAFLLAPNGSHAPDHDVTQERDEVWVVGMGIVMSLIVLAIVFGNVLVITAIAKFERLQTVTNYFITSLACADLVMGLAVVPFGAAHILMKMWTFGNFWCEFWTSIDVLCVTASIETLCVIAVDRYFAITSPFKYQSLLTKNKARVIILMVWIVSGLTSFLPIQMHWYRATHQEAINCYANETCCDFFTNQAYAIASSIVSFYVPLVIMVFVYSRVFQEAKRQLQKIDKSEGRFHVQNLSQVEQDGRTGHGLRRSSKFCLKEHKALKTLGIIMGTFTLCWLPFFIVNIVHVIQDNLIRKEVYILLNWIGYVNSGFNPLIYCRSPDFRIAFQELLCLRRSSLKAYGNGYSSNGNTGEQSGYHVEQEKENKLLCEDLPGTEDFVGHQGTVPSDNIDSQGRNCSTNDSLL
Procedure, shortened: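 Cells (CHO, stable ADRB2 overexpression) incubated 18-20hr at 37C; compounds added from DMSO; agonist mix (1nM isoproterenol, 100uM IBMX, 25uM Ro-20-1724) added; 0.5hr RT; d2-cAMP and anti-cAMP-cryptate added; 1hr RT; 665/615 nm read.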

[16] = molecular target: Beta-2 adrenergic receptor (Homo sapiens) (UniProt P07550); test: Adrenergic beta2 receptor (ADRB2) small molecule agonists, cell-based qHTS assay (AID 1963593);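 further: CHO cells stably overexpressing human ADRB2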
Procedure, shortened: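 CHO cells stably over-expressing ADRB2 were plated overnight at 37C, then dosed with compounds plus a stimulation mix containing 100uM IBMX and 25uM Ro-20-1724 for 0.5hr at room temperature. cAMP was measured by HTRF competition, 1hr.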

[17] = molecular target: D(2) dopamine receptor (Homo sapiens) (UniProt P14416); test: Dopamine D2 receptor (DRD2) small molecule antagonists, cell-based qHTS assay (AID 1963595; active means well fitted inhibition curve with a large enough effect in the signal ratio in the repeat runs, with a control signal flat; the % refers to the signal ratio; further: potency means the concentration at half of the fitted maximal effect)
Chain of D(2) dopamine receptor (Homo sapiens) (P14416 whole entry, looked up): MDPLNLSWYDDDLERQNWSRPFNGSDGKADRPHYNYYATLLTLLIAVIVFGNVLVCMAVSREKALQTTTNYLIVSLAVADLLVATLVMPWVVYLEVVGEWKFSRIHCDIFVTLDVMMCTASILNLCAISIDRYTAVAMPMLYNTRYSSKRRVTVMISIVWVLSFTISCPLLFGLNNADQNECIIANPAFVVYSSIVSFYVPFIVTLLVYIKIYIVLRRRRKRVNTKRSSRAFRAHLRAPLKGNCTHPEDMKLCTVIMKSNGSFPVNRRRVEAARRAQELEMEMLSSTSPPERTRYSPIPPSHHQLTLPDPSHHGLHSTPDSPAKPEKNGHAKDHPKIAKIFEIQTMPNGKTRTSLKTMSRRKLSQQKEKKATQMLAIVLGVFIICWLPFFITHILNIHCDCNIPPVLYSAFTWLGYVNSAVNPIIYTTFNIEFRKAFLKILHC
Procedure, shortened: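 Readout: HTRF cAMP, cAMP-d2 competing with cellular cAMP for anti-cAMP cryptate, read after 1 h. Cells: DRD2-HEK293. Conditions: 0.1 mM Ro20-1724, 12 nM quinpirole, 200 nM NKH477, 30 min RT.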

[18] = p53 small molecule agonists, cell-based qHTS assay with rat liver microsomes (AID 1963578)
Procedure, shortened: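 Rat liver microsome activation: microsomes 0.5 mg/mL, NADPH 0.5 mg/mL final; p53RE-bla cells, 16 h 37 C; LiveBLAzer readout, 2 h RT dark.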

[19] = molecular target: D(2) dopamine receptor (Homo sapiens) (UniProt P14416); test: Dopamine D2 receptor (DRD2) small molecule agonists, cell-based qHTS assay (AID 1963594); further: nearly all actives have a fitted effect of over 35% in size; further: potency means the concentration at half of the fitted maximal effect
Procedure, shortened: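 cAMP accumulation in DRD2-HEK293 cells measured by HTRF after 1 h detection; compounds added 10 min before NKH477 (200nM […]) forskolin-analogue stimulation, 30 min at room temperature, with Ro20-1724 present at 0.1 mM final.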

[20] = cAMP Responsive Elements (CRE) small molecule antagonists, cell-based qHTS assay (AID 1963591; active means well fitted inhibition curve with a large enough effect in the signal ratio in the repeat runs, not every such curve was filed as active; the % refers to the signal ratio)
Procedure, shortened: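 Beta-lactamase reporter read by FRET substrate (LiveBLAzer B/G) after 2 h at room temperature. CRE-bla HEK293T cells had received compound plus 0.25 uM (final) NKH477 for 3 h at 37 °C.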

Measured: Potency

CNC(=O)c1cnn(-c2nc(N)c3ncn([C@@H]4O[C@H](CO)[C@@H](O)[C@H]4O)c3n2)c1
active: [14] 11.9 µM | [17] 1.88 µM
not listed: [18] | [19] | [20]
inactive: all other assays above

N[C@H]1C(O)O[C@H](CO)[C@H](O)[C@@H]1O (stereo not given in full)
not listed: [7] | [8] | [16] | [20]
inactive: all other assays above

CC(C(O)c1ccc(O)cc1)N1CCC(Cc2ccccc2)CC1 (stereo not given)
active: [10] 16.3 µM
not listed: [7] | [9] | [12] | [15] | [16] | [19]
inactive: all other assays above

O=C(O)c1ccccc1NCCc1ccccc1
not listed: [14] | [16] | [18]
inactive: all other assays above

CCOC(=O)O[C@H](C)OC(=O)c1ccc2c(c1)cc(C(=O)NC1CCN(C(C)C)CC1)n2Cc1cc(-c2ccc(Cl)s2)on1
active: [1] 11.4 µM | [8] 38.1 µM | [17] 50.9 µM
inactive: [2] | [3] | [4] | [5] | [6] | [18] | [10] | [11] | [13]

C[C@H]1O[C@H](O[C@H]2[C@H](O)[C@@H](O)[C@@H](O[C@H]3[C@H](O)[C@@H](O)[C@H](O)O[C@@H]3CO)O[C@@H]2CO)[C@H](O)[C@@H](O)[C@@H]1N[C@H]1C=C(CO)[C@@H](O)[C@H](O)[C@H]1O
not listed: [10] | [11] | [12] | [13] | [18]
inactive: all other assays above

N[C@H](C(=O)O)[C@@H](O)c1ccc(O)c(O)c1
not listed: [10] | [16] | [18] | [19]
inactive: all other assays above

Cc1c(F)cc2c(=O)c(C(=O)O)cn3c2c1CCC3C (stereo not given)
not listed: [14] | [18] | [20]
inactive: all other assays above

Cc1ccccc1N1C(=O)c2cc(S(N)(=O)=O)c(Cl)cc2NC1C (stereo not given)
inactive: [1] | [2] | [3] | [4] | [5] | [6] | [7] | [8] | [9] | [15] | [17]

O=C1OC(OC(=O)c2cccnc2Nc2cccc(C(F)(F)F)c2)c2ccccc21 (stereo not given)
active: [2] 13.3 µM
not listed: [15] | [16] | [18] | [19]
inactive: all other assays above

Cc1ccc(S(=O)(=O)NC(=O)NN2CC3CCCC3C2)cc1 (stereo not given)
not listed: [10] | [11] | [12] | [13] | [18]
inactive: all other assays above

CC(C)c1ccc2sc3ccccc3c(=O)c2c1
active: [2] 68.6 µM
not listed: [7] | [14] | [16] | [17] | [20]
inactive: all other assays above

CC1CCC(C(C)CS)CC1S (stereo not given)
not listed: [16] | [18]
inactive: all other assays above

Cc1ccc(C)c(N)c1
not listed: [9] | [16] | [18]
inactive: all other assays above

CC(=O)C=O
not listed: [16] | [18]
inactive: all other assays above

CCCCCCCCCCCCCCCCCCN(C)C
not listed: [10] | [18]
inactive: all other assays above

OC[C@H]1O[C@@H](O[C@@H]2[C@@H](CO)O[C@](O)(CO)[C@H]2O)[C@H](O)[C@@H](O)[C@H]1O
not listed: [7] | [8] | [10]
inactive: all other assays above

C[C@@]12C(=O)OC(=O)[C@]1(C)C1CCC2O1
inactive: [2] | [3] | [4] | [5] | [6] | [18] | [16] | [19] | [17]
active: [1] 16.8 µM

N#Cc1ccc(C(=O)O)cc1
not listed: [16] | [18] | [20]
inactive: all other assays above

CCCc1nn(C)c2c(=O)[nH]c(-c3cc(S(=O)(=O)N4CCN(C)CC4)ccc3OCC)nc12
not listed: [7] | [10] | [11] | [12] | [13]
inactive: all other assays above

C=CCN1CCc2nc(N)sc2CC1
active: [10] 4.1 µM | [11] 6.01 µM | [19] 0.119 µM
not listed: [7] | [8]
inactive: all other assays above

C=C(C)CCCC
not listed: [7] | [18]
inactive: all other assays above

Cc1cc(O)c(C)c(C)c1O
not listed: [12] | [14] | [15] | [16] | [18]
inactive: all other assays above

CCN(CC)C(=O)Nc1ccc(OCC(O)CNC(C)(C)C)c(C(C)=O)c1 (stereo not given)
active: [15] 0.0473 µM
not listed: [9] | [14] | [16] | [18] | [19] | [20]
inactive: all other assays above

Cc1occc1C(=O)Nc1ccc(C(=O)N2CCC(F)(F)/C(=C\C(=O)N3CCC(N4CCCCC4)CC3)c3ccccc32)cc1
not listed: [9] | [12] | [17] | [18]
inactive: all other assays above

CCn1c2ccccc2c2cc([N+](=O)[O-])ccc21
not listed: [8] | [12] | [14] | [16] | [17] | [18]
inactive: all other assays above

OCCCCCCO
active: [9] 41.3 µM
not listed: [8] | [14] | [16] | [18]
inactive: all other assays above

CC(C)c1ccc(C(=O)N=C(N)N)cc1S(C)(=O)=O
not listed: [9] | [18] | [19] | [20]
inactive: all other assays above

c1ccc(COCc2ccccc2)cc1
not listed: [7] | [16] | [18]
inactive: all other assays above

— PubChem BioAssay (Tox21)
